Experimental data: the supplement of paper PMC10646978
± gives the standard deviation.

Experiments:
Details in all cases: modulator concentration 10 µM
[1] = test system: RAW-Dual (murine macrophage reporter line); test: NF-kB reporter (SEAP) activity fold change vs agonist alone; higher = enhanced NF-kB activity
Method in brief: (§1)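 RAW-Dual murine macrophage reporter cells were seeded at 50 000 per well in 384-well plates and pre-incubated 1 hour at 37 °C with compound pin-transferred to 10 μM final. After 1 hour, a PRR agonist was added and cells incubated overnight. Supernatant NF-κB (SEAP, QUANTI-Blue, 620 nm absorbance) and IRF (Lucia luciferase, QUANTI-Luc, luminescence) signals were divided by the mean agonist-only control on the same plate to give fold change. Two replicate plates were averaged, with errors by propagation.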

[2] = test system: RAW-Dual (murine macrophage reporter line); test: IRF reporter (Lucia luciferase) activity fold change vs agonist alone; higher = enhanced IRF activity
Method in brief: as §1

[3] = test system: RAW-Dual (murine macrophage reporter line); test: viability score (confluency relative to resting cells, overnight) (fraction); higher = more viable, active = viable (0.7 or more)
Method in brief: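 Overnight exposure to 10 μM final compound was carried out on RAW-Dual macrophages in 384-well plates. IncuCyte software generated two confluency masks over all wells imaged with IncuCyte. The viability score gives confluency in relation to resting cells. A compound met the cutoff if each mask exceeded 70% of resting cells.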

[4] = agonist: CpG ODN 1826 0.5 ug/mL

Structure (SMILES) | NF-kB reporter [1, 4] | NF-kB reporter ([1]; agonist: LPS 0.1 ug/mL) | NF-kB reporter ([1]; agonist: MPLA […]) | IRF reporter ([2]; agonist: 3'3'-cGAMP 10 ug/mL) | IRF reporter ([2]; agonist: LPS 0.1 ug/mL) | IRF reporter ([2]; agonist: MPLA […]) | viability score [3]
CCC1(CC)Cc2ccccc2C(CC(=O)N2CCOCC2)=N1.O=S(=O)(O)O | 0.627 ± 0.058 | 1.13 ± 0.072 | 1.16 ± 0.096 | 0.601 ± 0.044 | 0.964 ± 0.074 | 1.16 ± 0.21 | 0.829 (active)
Cc1ccc(C2C=C(c3ccccc3)Nc3ncnn32)cc1 (centres undefined) | 0.956 ± 0.089 | 1.07 ± 0.12 | 0.893 ± 0.064 | 1.1 ± 0.056 | 1.13 ± 0.11 | 1.23 ± 0.35 | 0.982 (active)
NC(=O)c1c(NC(=O)CN2C(=O)C(=Cc3ccc(Cl)cc3Cl)SC2=S)sc2c1CCCC2 | 0.936 ± 0.081 | 1.07 ± 0.067 | 0.885 ± 0.058 | 0.841 ± 0.028 | 1.23 ± 0.092 | 1.03 ± 0.29 | 0.997 (active)
O=c1n(CCCN2CCN(c3cccc(Cl)c3)CC2)nc2ccccn12 [Prestw-292] | 0.813 ± 0.062 | 0.912 ± 0.067 | 0.899 ± 0.089 | 0.932 ± 0.041 | 1.19 ± 0.14 | 1.19 ± 0.24 | 1.06 (active)
CC(=O)NC(c1ccccc1)c1c(OC(=O)COc2ccccc2)ccc2ccccc12 (centres undefined) | 0.73 ± 0.062 | 0.878 ± 0.049 | 0.714 ± 0.044 | 1.24 ± 0.062 | 0.987 ± 0.08 | 0.948 ± 0.12 | 1.01 (active)
COc1cc(CNCc2ccc3ccccc3c2)cc(OC)c1 | 1.26 ± 0.12 | 0.986 ± 0.1 | 1.24 ± 0.1 | 1.19 ± 0.35 | 0.906 ± 0.043 | 2.05 ± 0.17 | 0.589 (inactive)
Cc1cc(-c2ccccc2)nnc1NCCN1CCOCC1.Cl.Cl | 1.19 ± 0.28 | 1.04 ± 0.1 | 1 ± 0.073 | 0.966 ± 0.049 | 1.28 ± 0.14 | 1.27 ± 0.12 | 0.989 (active)
CCCCc1oc2ccccc2c1C(=O)c1cc(I)c(OCCN(CC)CC)c(I)c1 [Prestw-409] | 0.41 ± 0.08 | 0.977 ± 0.075 | 1.15 ± 0.11 | 0.574 ± 0.025 | 1.32 ± 0.2 | 1.51 ± 0.29 | 1.04 (active)
Cc1cc(C)n(N=Cc2c[nH]c3ccccc23)c(=O)c1C#N | 1.08 ± 0.18 | 0.963 ± 0.099 | 1.02 ± 0.096 | 1.03 ± 0.032 | 1.4 ± 0.24 | 1.6 ± 0.23 | 1.03 (active)
CS(=O)(=O)O.N#CC1(c2ccc(NC(=O)c3cccnc3NCc3ccncc3)cc2)CCCC1 | 0.394 ± 0.03 | 0.69 ± 0.033 | 0.547 ± 0.052 | 0.396 ± 0.019 | 1 ± 0.074 | 0.99 ± 0.083 | 0.992 (active)
C[C@H](Oc1cc(-c2cnn(C3CCNCC3)c2)cnc1N)c1c(Cl)ccc(F)c1Cl | 0.85 ± 0.069 | 0.896 ± 0.11 | 0.942 ± 0.08 | 1.03 ± 0.047 | 1.1 ± 0.23 | 1.17 ± 0.38 | 0.998 (active)
COCCNc1nc(SCC(=O)Nc2cccc(C(F)(F)F)c2)nc2ccccc12 | 0.268 ± 0.022 | 0.549 ± 0.051 | 0.528 ± 0.043 | 0.601 ± 0.035 | 1.29 ± 0.28 | 1.42 ± 0.46 | 0.956 (active)
CC[C@H](C)C(=O)O[C@H]1CCC=C2C=C[C@H](C)[C@H](CC[C@@H]3C[C@@H](O)CC(=O)O3)[C@H]21 | 1.34 ± 0.13 | 1.57 ± 0.14 | 1.04 ± 0.063 | 0.751 ± 0.051 | 1.01 ± 0.061 | 1.1 ± 0.085 | 0.935 (active)
Cn1nc(CNS(=O)(=O)c2cccc(C(F)(F)F)c2)c2c1CCCC2 | 0.981 ± 0.052 | 0.98 ± 0.092 | 1.21 ± 0.13 | 0.987 ± 0.085 | 1.06 ± 0.15 | 1.05 ± 0.27 | 0.926 (active)
Cc1ccc2nc(C)c(NC(=O)c3ccc4ccccc4n3)c(=O)n2c1 | 0.787 ± 0.25 | 1.03 ± 0.14 | 0.823 ± 0.091 | 0.793 ± 0.04 | 1.02 ± 0.061 | 1.1 ± 0.23 | 0.994 (active)
CCCCCCCCCCCC(CC1OC(=O)C1CCCCCC)OC(=O)C(CC(C)C)NC=O (centres undefined) | 1.55 ± 0.37 | 1.04 ± 0.092 | 0.364 ± 0.07 | 0.475 ± 0.023 | 1.61 ± 0.19 | 0.197 ± 0.065 | 0.943 (active)
COc1ccc(OC)c(S(=O)(=O)N2CCC(Oc3nc4c(C)cccc4s3)CC2)c1 | 0.687 ± 0.039 | 0.889 ± 0.092 | 1.02 ± 0.072 | 0.741 ± 0.042 | 1.15 ± 0.26 | 1.41 ± 0.57 | 0.908 (active)
COc1ccc(NC(=O)CN(c2ccc(F)cc2)S(C)(=O)=O)c(OC)c1 | 0.872 ± 0.073 | 0.896 ± 0.067 | 1.05 ± 0.099 | 0.921 ± 0.042 | 1.23 ± 0.089 | 1.35 ± 0.14 | 0.999 (active)
O=C(NCc1cccc(Cl)c1)c1cnc2n(c1=O)CCS2 | 1.03 ± 0.11 | 1.02 ± 0.1 | 0.974 ± 0.054 | 0.976 ± 0.035 | 1.04 ± 0.054 | 1.09 ± 0.19 | 0.999 (active)
C=CCn1c(S)nnc1-c1cc(OC)c(OC)c(OC)c1 | 0.986 ± 0.076 | 1.05 ± 0.084 | 0.988 ± 0.11 | 0.97 ± 0.041 | 1.14 ± 0.18 | 1.08 ± 0.12 | 1.03 (active)
COc1ccc(CNC2CCCc3ccccc32)c(OC)c1C (centres undefined) | 0.166 ± 0.016 | 0.504 ± 0.058 | 1.09 ± 0.1 | 1.24 ± 0.04 | 1.21 ± 0.14 | 1.42 ± 0.29 | 0.192 (inactive)
Cc1cccc(C(=O)N2N=C(C3CCCCC3)CC2(O)C(F)(F)F)c1O (centres undefined) | 0.735 ± 0.057 | 0.839 ± 0.064 | 0.955 ± 0.089 | 0.939 ± 0.046 | 1.4 ± 0.093 | 1.52 ± 0.14 | 1.01 (active)
Nc1ccn([C@@H]2O[C@H](CO)[C@@H](O)C2(F)F)c(=O)n1 | 1.8 ± 0.25 | 1.07 ± 0.28 | 1.21 ± 0.11 | 1.59 ± 0.088 | 1.61 ± 0.35 | 1.33 ± 0.31 | 0.241 (inactive)
O=[N+]([O-])c1ccc(OCC(O)CN2CCN(c3ccccc3)CC2)cc1 (centres undefined) | 0.91 ± 0.072 | 1.02 ± 0.059 | 0.964 ± 0.086 | 0.982 ± 0.024 | 1.42 ± 0.19 | 1.15 ± 0.15 | 1.01 (active)
CCOC(=O)Nc1ccc(NCc2ccc(F)cc2)nc1N.O=C(O)/C=C/C(=O)O | 1.21 ± 0.16 | 1.3 ± 0.34 | 0.885 ± 0.05 | 0.678 ± 0.043 | 1.3 ± 0.23 | 1.12 ± 0.09 | 0.977 (active)
CC(C)(C)c1ccc(C(=O)CCCN2CCC(OC(c3ccccc3)c3ccccc3)CC2)cc1 | 0.99 ± 0.25 | 1.05 ± 0.081 | 1.02 ± 0.073 | 0.646 ± 0.024 | 1.18 ± 0.23 | 1.21 ± 0.13 | 1 (active)
Cc1ccccc1N=Nc1ccc(NC(=O)c2ccnn2C)c(C)c1 | 1.12 ± 0.21 | 1.06 ± 0.086 | 0.946 ± 0.077 | 0.98 ± 0.039 | 1.21 ± 0.15 | 1.25 ± 0.21 | 1.01 (active)
